Results: PubChem BioAssay

Test: inhibitors of polyQ protein aggregation (AID 1604)
Conditions: polyglutamine-induced protein aggregation inhibition assay; stronger effect = higher value; concentration not given here

First: COC(=O)[C@H](c1ccccc1Cl)N1CCc2sccc2C1
Second: CC(C(=O)O)c1ccc(-c2ccccc2)c(F)c1 (centres undefined)
The inhibition of aggregation of the first is higher: 77.8% for the first, 29% for the second.

Going from `CC(C)NCC(O)COc1cccc2ccccc12` (centres undefined) to `CC(C)NCC(O)COc1ccc(CC(N)=O)cc1` (centres undefined), the inhibition of aggregation falls from 62.1% to -11.1%.

Compared with `CN(C)c1nc(N(C)C)nc(N(C)C)n1`, `Nc1ncnc2c1ncn2[C@@H]1O[C@H](CO)[C@@H](O)[C@@H]1O` is lower in inhibition of aggregation: 78.1% for the first, 56.1% for the second.

For `C[N+]1(C)CCCC(OC(=O)C(O)(c2ccccc2)c2ccccc2)C1` (centres undefined), the inhibition of aggregation was 55%.

Test: enhancers of glutamate uptake in motor neurons, MN-1 cell line (AID 1612);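 further: 0% = mean of DMSO vehicle wells on each plate; positive means more glutamate uptake than control and negative means less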
Conditions: MN-1 motor neuron cells, stronger effect = higher value

Going from `COC(=O)[C@H](c1ccccc1Cl)N1CCc2sccc2C1` to `CC(C(=O)O)c1ccc(-c2ccccc2)c(F)c1` (centres undefined), the glutamate uptake change rises from -7.57% to 14.1%.

First: CC(C)NCC(O)COc1cccc2ccccc12 (centres undefined)
Second: CC(C)NCC(O)COc1ccc(CC(N)=O)cc1 (centres undefined)
The glutamate uptake change of the first is higher: 4.46% for the first, -9.65% for the second.

First: CN(C)c1nc(N(C)C)nc(N(C)C)n1
Second: Nc1ncnc2c1ncn2[C@@H]1O[C@H](CO)[C@@H](O)[C@@H]1O
The glutamate uptake change of the first is higher: 20.9% for the first, 13.7% for the second.

In the case of `C[N+]1(C)CCCC(OC(=O)C(O)(c2ccccc2)c2ccccc2)C1` (centres undefined), the glutamate uptake change was -13.3%.
